From PubChem BioAssay AID1645853 (Buhrlage Lab, Dana-Farber Cancer Institute and Novartis …, 2021)
The whole screen tested about 47,000 compounds, of which about 2,000 (4.3%) were called active. Cut-off read from the data, not from the text of the source: active = inhibition above about 30%; inactive = the rest. The sample as a whole holds a higher share of actives than the screen did.

target: Ubiquitin carboxyl-terminal hydrolase 8 (Homo sapiens) (UniProt P40818); test: blocks human USP8 ubiquitin-rhodamine cleavage (AID 1645853); settings: purified USP8, Ub-rhodamine cleavage fluorescence, 30 min; at 20 µM; hits give high values
Sequence (P40818 whole entry, looked up): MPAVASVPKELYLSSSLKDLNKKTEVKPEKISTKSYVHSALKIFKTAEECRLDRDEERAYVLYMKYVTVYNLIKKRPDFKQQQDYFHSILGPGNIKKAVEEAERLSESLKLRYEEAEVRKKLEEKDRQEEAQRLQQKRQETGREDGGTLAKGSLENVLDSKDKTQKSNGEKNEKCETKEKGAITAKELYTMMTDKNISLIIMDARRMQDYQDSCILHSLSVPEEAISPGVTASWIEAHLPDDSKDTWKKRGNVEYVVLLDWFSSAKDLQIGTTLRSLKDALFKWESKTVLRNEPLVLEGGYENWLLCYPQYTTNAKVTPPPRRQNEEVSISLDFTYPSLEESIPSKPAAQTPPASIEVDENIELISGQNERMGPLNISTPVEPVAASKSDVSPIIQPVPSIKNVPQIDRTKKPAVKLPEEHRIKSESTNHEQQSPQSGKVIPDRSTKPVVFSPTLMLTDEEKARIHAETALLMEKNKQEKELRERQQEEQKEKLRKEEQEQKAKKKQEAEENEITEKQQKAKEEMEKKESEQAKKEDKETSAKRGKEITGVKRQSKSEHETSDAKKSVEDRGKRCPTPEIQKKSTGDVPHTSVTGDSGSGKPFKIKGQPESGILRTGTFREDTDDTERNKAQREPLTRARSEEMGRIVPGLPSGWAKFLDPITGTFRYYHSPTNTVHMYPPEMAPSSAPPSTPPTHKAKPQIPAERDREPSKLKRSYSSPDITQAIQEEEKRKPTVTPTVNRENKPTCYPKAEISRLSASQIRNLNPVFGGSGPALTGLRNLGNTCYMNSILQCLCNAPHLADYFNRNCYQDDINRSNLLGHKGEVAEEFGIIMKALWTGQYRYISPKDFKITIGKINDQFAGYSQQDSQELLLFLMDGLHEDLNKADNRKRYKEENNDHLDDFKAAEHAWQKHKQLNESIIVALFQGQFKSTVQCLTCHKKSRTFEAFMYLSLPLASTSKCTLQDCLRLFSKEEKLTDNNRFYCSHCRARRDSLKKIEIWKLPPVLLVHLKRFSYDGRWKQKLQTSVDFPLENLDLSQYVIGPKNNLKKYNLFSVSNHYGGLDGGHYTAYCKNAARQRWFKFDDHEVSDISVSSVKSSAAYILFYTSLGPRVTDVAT

SMILES	inhibition
O=C1NC(c2ccccc2)=N/C1=C/c1ccc(F)cc1	-0.962% (inactive)
COc1ccc(CNC(=O)Cn2c(C)nc3onc(C)c3c2=O)cc1	2.79% (inactive)
COc1ccc(-c2nc3c(c(=O)c4ccccc4n3C)c(=O)n2Cc2ccco2)cc1	89.7% (active)
C[C@@H]1CCCCCCCCC[C@@H](OC(=O)CCC(=O)O)C(=O)/C=C/C(=O)O1	-0.995% (inactive)
O=C(CN1CCN(Cc2nc3ccccc3s2)CC1)N1CCc2ccccc21	-4.14% (inactive)
C=C1CCC2[C@](C)(CCC[C@]2(C)C(=O)OC)[C@H]1CCc1ccoc1/C=C/C(=O)O (stereo partly specified)	63.4% (active)
Cc1ccc(-c2cn3ccn(-c4ccc(C)cc4C)c(=O)c3n2)cc1	43% (active)
Cc1ccc(F)cc1NC(=O)c1cnc(-c2ccccc2)nc1-c1ccncc1	12.2% (inactive)
CN1[C@@H](CCC(=O)N2CCOCC2)CNC(=O)[C@@H]2[C@H]1CCN2C1CCCCC1	2.93% (inactive)
CN(c1ccccc1)c1nc(=O)n(CC(=O)Nc2ccc3c(c2)OCCO3)c2ccccc12	-40.3% (inactive)
CC(=O)c1ccc(NC(=O)c2cccc(-c3nc(-c4ccccc4)no3)c2)cc1	8.62% (inactive)
CCOc1ccc(Nc2nc(O)c(CC(=O)Nc3cccc(C)c3)s2)cc1	29.3% (inactive)
COc1ccc(CN2Cc3ccccc3OC3(CCC(CO)CC3)C2)c(F)c1 (stereo unspecified)	-66.5% (inactive)
CCOC(=O)C1=C(CN2CCN(c3ccccc3OC)CC2)NC(=O)NC1c1cccc(OC)c1OC (stereo unspecified)	-6.79% (inactive)
O=C(COc1cccc2ccc(N3CCC(Cc4ccccc4)CC3)nc12)NCc1ccc(F)cc1	65.7% (active)
Cc1cnc(NC(=O)Cn2cnc3c2c(=O)n(C)c(=O)n3C)s1	19.6% (inactive)
CC1Oc2ccccc2N(Cc2nc(-c3cccc(F)c3)no2)C1=O (stereo unspecified)	-3.17% (inactive)
COc1cccc(CCNC(=O)Cc2cc(-c3ccc(C)cc3)on2)c1	-12.1% (inactive)
CCN1C(=O)c2ccccc2Sc2ccc(C(=O)NCc3ccc(OC)cc3OC)cc21	4.79% (inactive)

SMILES	inhibition
COc1ccc(-c2nc(C3CC(=O)N(c4ccccc4)C3)no2)cc1 (stereo unspecified)	12.9% (inactive)
N#Cc1cccc(S(=O)(=O)c2c[nH]c3ccc(Cl)cc3c2=O)c1	46.9% (active)
CCOc1ccccc1NC(=O)COc1cccc2c1OC(C)(C)C2	8.84% (inactive)
Cc1ccc(NC(=O)Cn2cccc(S(=O)(=O)N3CCCCCC3)c2=O)c(C)c1	-3.12% (inactive)
O=S(=O)(c1ccccc1)N1CCCCCC1C1CCN(Cc2nc(C3CC3)no2)CC1 (stereo unspecified)	-3.93% (inactive)
COc1ccc(CC2c3cc(OC)c(OC)cc3CCN2C(=O)c2ccc(C)c(Cl)c2)cc1OC (stereo unspecified)	36.3% (active)
CC(C)N(C(=O)CSc1nc2ccc([N+](=O)[O-])cc2s1)C(C)C	49.5% (active)
COc1nc2c(c(-c3ccc[nH]3)c1C#N)Cc1ccccc1-2	-97.1% (inactive)
Cn1c(CC2CCN(S(=O)(=O)c3cccnc3)C2)nc2cccnc21 (stereo unspecified)	13.9% (inactive)
Cc1ccc(S(=O)(=O)N(CC(=O)NC(C)c2ccccc2)Cc2ccccc2F)cc1 (stereo unspecified)	5.32% (inactive)
O=C(CSc1nnc(-c2ccncc2)o1)Nc1cccc(Cl)c1	4.92% (inactive)
O=C(CCc1nnc2n(Cc3ccccc3)c(=O)c3ccccc3n12)N1CCN(C(=O)c2ccco2)CC1	2.75% (inactive)
Cc1cccc(-c2nnc3ccc(N4CCC(C(=O)NC(C)Cc5ccco5)CC4)nn23)c1 (stereo unspecified)	-6.13% (inactive)
Cc1ccc(CNC(=O)c2nc(-c3cn(-c4ccc(Br)cc4)nc3C)no2)o1	13.8% (inactive)
Cc1cc(C(F)(F)F)nn1CC(=O)O	-0.231% (inactive)
O=C(NCC(=O)N1CCC2(CC1)NCCc1[nH]cnc12)c1ccc(Br)cc1	18.8% (inactive)
CC1(C(=O)NC2CCCC2)Cn2c(cc3ccccc32)C(=O)N1c1ccc(F)cc1 (stereo unspecified)	50.7% (active)
O=C(C1CCC1)N1CCCN(c2ccc([N+](=O)[O-])cn2)CC1	-127% (inactive)
CCC(C)[C@H](NC(=O)[C@@H]1Cc2c([nH]c3ccccc23)C2c3ccccc3C(=O)N21)C(=O)NCCc1ccccc1 (stereo partly specified)	-10.4% (inactive)

SMILES	inhibition
C#CCOc1ccc(CN2CCc3nc(-c4cccnc4)[nH]c(=O)c3C2)cc1OC	13.3% (inactive)
COc1ccc(-c2noc(-c3cccc(OCC(=O)NC(C)C)c3)n2)cc1	-16.3% (inactive)
O=C(COC(=O)c1ccc(F)cc1)NC1CCCc2ccccc21 (stereo unspecified)	7.36% (inactive)
O=C(NCc1ccccc1)c1c(O)c2cnn(Cc3ccccc3)c2[nH]c1=O	0.46% (inactive)
Cc1ccc(N2C(=O)CN(S(C)(=O)=O)CC2(C)C(=O)NC2CCCCC2)c(C)c1 (stereo unspecified)	15.1% (inactive)
Cc1nc(-c2ccccc2)sc1-c1nc(-c2ccccc2)ncc1S(=O)(=O)c1ccccc1	63.3% (active)
Cn1c2c(c(=O)n(C)c1=O)C(c1cccc(Cl)c1Cl)CC(=O)N2 (stereo unspecified)	-0.255% (inactive)
COc1ccc(NC(=O)CS(=O)(=O)c2cn(CC(=O)N3CCCC3)c3ccccc23)cc1	-8.78% (inactive)
COc1ccc(-c2cnoc2-c2ccc(O)cc2O)cc1OC	22% (inactive)
CCOc1cc(S(=O)(=O)Nc2ccc3cn[nH]c3c2)ccc1Cl	22.3% (inactive)
O=C(NCCc1ccccc1)c1ccc2c(=O)n(Cc3ccco3)c(=O)n(Cc3cccc([N+](=O)[O-])c3)c2c1	83.9% (active)
O=C1CC(C(=O)Nc2ccccc2F)N=C(N2CCN(c3ccccc3F)CC2)N1 (stereo unspecified)	3.41% (inactive)
O=C(NCc1ccco1)c1ccc2c(=O)nc3c(-c4ccc(F)cc4)n[nH]n3c2c1	-4.4% (inactive)
Cc1ccc(-c2ncc(C(=O)Nc3ccccc3C)c(-c3ccncc3)n2)cc1	41% (active)
O=C(NCCc1ccccc1)N1CCC(n2c(=O)[nH]c3cncnc32)C1 (stereo unspecified)	5.93% (inactive)
CC1CCc2c(sc3ncnc(OCc4cccc([N+](=O)[O-])c4)c23)C1 (stereo unspecified)	-36.3% (inactive)
Cc1ccccc1NC(=O)Cc1csc2nc(-c3ccc(F)cc3)cn12	85.8% (active)
COc1cc(-c2nc3c4cnn(-c5ccccc5)c4ncn3n2)cc(OC)c1OC	-3.12% (inactive)
